Test results: the supplement of paper PMC8728848
The entries come from a sample that favours the strongest signals as a whole.

How the values were obtained:
Assay in all cases: glycan array binding signal (z-score within array); higher = stronger binding
Conditions in all cases: glycan notation: IUPAC condensed, linker removed
[1] = molecular target: Fuc(a1-2)Gal(b1-3)GalNAc(b1-3)Gal
Summary of the method: (§1)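 Columns mapping to the same glycan were averaged after glycan names were converted to IUPAC-condensed notation. The data come from 3228 arrays in the Consortium for Functional Glycomics database, limited to those with an available protein sequence. Binding is reported as a within-array Z-score averaged across arrays of one protein sequence and across linkers.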

[2] = molecular target: Fuc(a1-2)Gal(b1-4)GlcNAc(b1-2)Man(a1-3)[Fuc(a1-2)Gal(b1-4)GlcNAc(b1-2)Man(a1-6)]Man(b1-4)GlcNAc(b1-4)GlcNAc
Summary of the method: as §1

[3] = molecular target: Fuc(a1-2)Gal(b1-4)[Fuc(a1-3)]GlcNAc
Summary of the method: as §1

[4] = molecular target: Fuc(a1-2)[Gal(a1-3)]Gal(b1-4)Glc
Summary of the method: as §1

[5] = molecular target: Fuc(a1-2)[GalNAc(a1-3)]Gal(b1-4)GlcNAc(b1-3)Gal(b1-4)GlcNAc(b1-3)Gal(b1-4)GlcNAc
Summary of the method: as §1

[6] = molecular target: Gal(a1-3)Gal
Summary of the method: as §1

[7] = molecular target: Gal(a1-3)Gal(b1-4)GlcNAc(b1-3)GalNAc
Summary of the method: as §1

[8] = molecular target: Gal(a1-3)Gal(b1-4)[Fuc(a1-3)]GlcNAc(b1-2)Man(a1-3)[Gal(a1-3)Gal(b1-4)[Fuc(a1-3)]GlcNAc(b1-2)Man(a1-6)]Man(b1-4)GlcNAc(b1-4)GlcNAc
Summary of the method: as §1

[9] = molecular target: Gal(a1-3)GalNAc
Summary of the method: as §1

[10] = molecular target: Gal(b1-3)Gal(b1-4)GlcNAc
Summary of the method: as §1

[11] = molecular target: Gal(b1-3)GlcNAc(b1-2)Man(a1-3)[Gal(b1-3)GlcNAc(b1-2)Man(a1-6)]Man(b1-4)GlcNAc(b1-4)[Fuc(a1-6)]GlcNAc
Summary of the method: as §1

[12] = molecular target: Gal(b1-4)GlcNAc(b1-2)Man(a1-3)[Gal(b1-4)GlcNAc(b1-2)Man(a1-6)]Man(b1-4)GlcNAc(b1-4)GlcNAc
Summary of the method: as §1

[13] = molecular target: Gal(b1-4)GlcNAc(b1-2)Man(a1-3)[Gal(b1-4)GlcNAc(b1-2)Man(a1-6)]Man(b1-4)GlcNAc(b1-4)[Fuc(a1-6)]GlcNAc
Summary of the method: as §1

[14] = molecular target: Gal(b1-4)GlcNAc(b1-3)Gal(b1-4)GlcNAc(b1-3)Gal(b1-4)GlcNAc
Summary of the method: as §1

[15] = molecular target: Gal(b1-4)GlcNAc(b1-3)Gal(b1-4)[Fuc(a1-3)]GlcNAc(b1-3)Gal(b1-4)[Fuc(a1-3)]GlcNAc
Summary of the method: as §1

[16] = molecular target: Gal(b1-4)GlcNAc(b1-3)[GlcNAc(b1-6)]Gal(b1-4)GlcNAc
Summary of the method: as §1

[17] = molecular target: Gal6S(b1-4)Glc6S
Summary of the method: as §1

[18] = molecular target: GalNAc(a1-3)Gal
Summary of the method: as §1

[19] = molecular target: GlcNAc(a1-4)Gal(b1-4)GalNAc
Summary of the method: as §1

[20] = molecular target: GlcNAc(a1-4)Gal(b1-4)GlcNAc(b1-3)Gal(b1-4)[Fuc(a1-3)]GlcNAc(b1-3)Gal(b1-4)[Fuc(a1-3)]GlcNAc
Summary of the method: as §1

[21] = molecular target: GlcNAc(b1-2)Man(a1-3)[GlcNAc(b1-2)Man(a1-6)]Man(b1-4)GlcNAc(b1-4)[Fuc(a1-6)]GlcNAc
Summary of the method: as §1

[22] = molecular target: Man(a1-3)[Man(a1-6)]Man(a1-6)[Man(a1-2)Man(a1-3)]Man(b1-4)GlcNAc(b1-4)GlcNAc
Summary of the method: as §1

[23] = molecular target: Neu5Ac(a2-3)Gal(b1-4)GlcNAc(b1-3)Gal(b1-4)GlcNAc
Summary of the method: as §1

[24] = molecular target: Neu5Ac(a2-3)Gal(b1-4)[Fuc(a1-3)]GlcNAc
Summary of the method: as §1

[25] = molecular target: Neu5Ac(a2-3)GalNAc(b1-4)GlcNAc
Summary of the method: as §1

[26] = molecular target: Neu5Ac(a2-6)Gal
Summary of the method: as §1

[27] = molecular target: Neu5Gc(a2-3)Gal(b1-4)[Fuc(a1-3)]GlcNAc
Summary of the method: as §1

[28] = molecular target: Neu5Gc(b2-6)Gal(b1-4)GlcNAc
Summary of the method: as §1

[29] = molecular target: Kdn(a2-3)Gal(b1-4)Glc
Summary of the method: as §1

[30] = molecular target: Kdn(a2-3)Gal(b1-4)[Fuc(a1-3)]GlcNAc
Summary of the method: as §1

[31] = molecular target: Man(a1-3)[Man(a1-6)]Man
Summary of the method: as §1

[32] = molecular target: Neu5Ac(a2-3)Gal(b1-3)GlcNAc(b1-3)GalNAc
Summary of the method: as §1

[33] = molecular target: Neu5Ac(a2-3)Gal(b1-4)[Fuc(a1-3)]GlcNAc(b1-3)Gal(b1-4)[Fuc(a1-3)]GlcNAc(b1-3)Gal(b1-4)[Fuc(a1-3)]GlcNAc
Summary of the method: as §1

[34] = molecular target: Neu5Ac(a2-3)Gal(b1-4)[Fuc(a1-3)]GlcNAc(b1-3)GalNAc
Summary of the method: as §1

[35] = molecular target: Neu5Ac(a2-3)Gal6S(b1-4)[Fuc(a1-3)]GlcNAc
Summary of the method: as §1

[36] = molecular target: Neu5Ac(a2-6)Gal(b1-4)Glc
Summary of the method: as §1

[37] = molecular target: Neu5Ac(a2-6)Gal(b1-4)GlcNAc(b1-2)Man(a1-6)[Gal(b1-4)GlcNAc(b1-2)Man(a1-3)]Man(b1-4)GlcNAc(b1-4)GlcNAc
Summary of the method: as §1

[38] = molecular target: Neu5Ac(a2-6)Gal(b1-4)GlcNAc(b1-2)Man(a1-6)[Man(a1-3)]Man(b1-4)GlcNAc(b1-4)GlcNAc
Summary of the method: as §1

[39] = molecular target: Neu5Ac(a2-8)Neu5Ac(a2-3)[Gal(b1-3)GalNAc(b1-4)]Gal(b1-4)Glc
Summary of the method: as §1

[40] = molecular target: Neu5Ac(a2-8)Neu5Ac(a2-8)Neu5Ac(a2-8)Neu5Ac(a2-3)[GalNAc(b1-4)]Gal(b1-4)Glc
Summary of the method: as §1

[41] = molecular target: Neu5Ac9Ac(a2-3)Gal(b1-3)GlcNAc
Summary of the method: as §1

B1: SRS6 (Toxoplasma gondii), Q9NH12 (protein)
chain: MARTGSMQQRRGGFQTTARMLMAVCVSGVLLLSSGPSSANKLTEGQQNQNSGPGAATQEGPTIEGAVAKCVLKTTAAENGSSRAKNTTGLTLSKENLVVSLQCSGEKNAIVPKDQKKVCSAAPNAKVADCKGADTDKQVTLKSLLGTSGDIQWEKTIVSTDNKGEVMTLKIKESELPLFDKAFFVGCEEDKAQTRTSQATECKVNVSVKARPSTVGENNVVTCAYGKDSNPRPLEVEMSADNDTLTIDCGTDGSLKPTKYTEEFCVTDNSQLESCTTKKFSEILPTFLPSWWVSDSQNGSAKLTIPESGFPEEQQQFRLGCVPKKTTQSPQANPSVKTEKEEGAQNTDASTSNCSVIVTVKASNFSSLASSIAPTAAVAGGAAALTGFLVGSF
glycan array binding signal (z-score) [1]: 1.86
glycan array binding signal (z-score) [2]: 1.71
glycan array binding signal (z-score) [3]: 0.016
glycan array binding signal (z-score) [4]: -0.753
glycan array binding signal (z-score) [5]: -0.105
glycan array binding signal (z-score) [6]: 0.351
glycan array binding signal (z-score) [7]: 0.006
glycan array binding signal (z-score) [8]: 0.436
glycan array binding signal (z-score) [9]: -0.288
glycan array binding signal (z-score) [10]: -0.549
glycan array binding signal (z-score) [11]: 1.28
glycan array binding signal (z-score) [12]: -0.558
glycan array binding signal (z-score) [13]: 3.04
glycan array binding signal (z-score) [14]: 2.32
glycan array binding signal (z-score) [15]: -0.096
glycan array binding signal (z-score) [16]: 0.169
glycan array binding signal (z-score) [17]: 4.38
glycan array binding signal (z-score) [18]: 0.054
glycan array binding signal (z-score) [19]: 0.375
glycan array binding signal (z-score) [20]: 0.807
glycan array binding signal (z-score) [21]: 13.7
glycan array binding signal (z-score) [22]: 1.44
glycan array binding signal (z-score) [23]: 2.13
glycan array binding signal (z-score) [24]: -0.808
glycan array binding signal (z-score) [25]: -0.177
glycan array binding signal (z-score) [26]: 0.288
glycan array binding signal (z-score) [27]: 0.103
glycan array binding signal (z-score) [28]: 0.403

B2: PitA (Streptococcus oralis), G3F8D8 (protein)
chain: MNIRFDFKKVQIIARRLVTLLAILFLCAPISLLNADSTTEPQTTLHKTITPISGQDDKYELSLDITSKLGTETQTDPLDVVLVADLSGSMQNQDVQSFDGRTISRIDALKNTLRGTNGRKGLIDTILSNSNNRLSMVGFGGKIDNKKVDQYWDGNKWRLFRPYWPYERMTKYYDGVSPWDDANTILGWSNNARAAKTAVYNMSIAGGNSIGTESGIGTGTNIGAGLTLANQLMGSARSNAKKVVILLSDGFANMVYDANGYTIYNYNNEDPNIETAPQWFWDRLNNNLNSLSYSLAPTLDGFYSIKFRYSNNVDSITSLQYYMRQHNASIPNEIFSANDEDQLRDSFKDITDKILPLGIHHVSIKDVLSKYVQLLPNGSSEFRVVKEKDGSSEILIENQVTFDTKTTSEGLVEVTAKFSPNYSLEDGARYVLKFTVTSSQEALDAIAGDKKLEAGDAEGSDVNKLYSNKGASVTYSYGIGNSQTKTKEYSDNPTFKPSDPLTVPVEVEWQGVTGARTVITADQPSNVELKLVQKNKNGGSDNQDYRKTNVNVSKNVSNETRNFEKVAKGYQYDLIAPDVPAFTKEIKNVGTESKPSFKVIYKQLPSLTIKKVLEAENNLNKEFRIKVKLTSPDSKPLNGTFGEITVVNGEAEIRVEKRKRWEGILSYLPRGTHYKVEEEAASTNGYHVTYENQEGDLNKDETSIVTNHKLPSLSVTKKVTGVFANLLKSFKITINIRDAQNSPLNGTYTATVNNKRTPLQFTNGRASIDLNKDQTIKIYGLPLDSHYTVEEESNSSRGYQVSYENQEGKLDGDKSATVTNNKNSVPETGVDFLSSTLMLGIILPLGGIFFTILLGYLVVHRRK
glycan array binding signal (z-score) [29]: -0.512
glycan array binding signal (z-score) [30]: 1.05
glycan array binding signal (z-score) [31]: -0.627
glycan array binding signal (z-score) [32]: -0.148
glycan array binding signal (z-score) [33]: 0.263
glycan array binding signal (z-score) [34]: 3.68
glycan array binding signal (z-score) [35]: -0.322
glycan array binding signal (z-score) [36]: -0.522
glycan array binding signal (z-score) [37]: -0.302
glycan array binding signal (z-score) [38]: 0.537
glycan array binding signal (z-score) [39]: -0.463
glycan array binding signal (z-score) [40]: 0.179
glycan array binding signal (z-score) [41]: -0.641
